Test results published in PubChem BioAssay.

The compounds below were run on PRMT1 (protein arginine N-methyltransferase 1) (assay: PRMT1 binders on small-molecule microarrays, primary screen, biochemical, small-molecule microarray, 635 nm fluorescence (AID 1088)). Details: small-molecule microarray binding, higher = more signal.

**Q.** How did the composite z-score turn out when `COc1ccc(NC(=O)O[C@H]2[C@H](OC(=O)c3cc4ccccc4[nH]3)[C@@H](OC(=O)c3cc4ccccc4[nH]3)[C@@H](OC)O[C@@H]2CO)cc1` was run?
**A.** The composite z-score was 0.496.

**Q.** For `C=C(CCCC)C(=O)CC[C@H](OC(=O)c1cccnc1)c1ccc(OCCO)cc1`, which composite z-score is on record?
**A.** Its composite z-score is 0.417.

**Q.** `C=CCN1C(=O)[C@]2(Cc3ccccc3)N=C(c3ccc(OCCCO)cc3)O[C@@H]2c2ccccc21` was tested. Which composite z-score did it give?
**A.** The composite z-score was 1.53.

**Q.** Which composite z-score does the source give for `CC(=O)NCCCC[C@@H]1NC(=O)[C@H]2C[C@@H](C(=O)NCCCCCNC(=O)CS)[C@@H](c3ccc(O)cc3)N2C1=O` here?
**A.** Its composite z-score is 0.524.

**Q.** With `C=CCC(OC(C)=O)[C@@H]1[C@@H](N(Cc2cc3ccccc3o2)C(=O)Cc2ccc(OC)cc2)c2cc(OCCCO)ccc2N1C(=O)c1ccc2ccccc2c1` (some centres undefined) as the compound, how does the composite z-score read?
**A.** Its composite z-score is -0.843.

**Q.** Which composite z-score does the source give for `CC(c1ccccc1)C(O)C1C=CC2C(=O)N(c3ccccc3)C(=O)C2N1Nc1ccccc1` (centres undefined) here?
**A.** Its composite z-score is 1.54.

**Q.** Which composite z-score does the source give for `COc1ccc([C@H]2C[C@H]3C(Br)=C[C@@]2(CO)C(=O)[C@]32CO2)cc1` here?
**A.** The composite z-score was -0.855.

**Q.** `COCCOC(=O)N1C(=O)[C@@]2(c3cc(C#CCCO)ccc31)[C@H](c1ccc(OCCO)cc1)N1[C@H](c3ccccc3)[C@H](c3ccccc3)OC(=O)[C@H]1[C@@H]2C(N)=O` was tested. Which composite z-score did it give?
**A.** The composite z-score was 1.54.

**Q.** With `CCCCN1CC=CC23O[C@@H]4/C=C\CCCOC(=O)C4[C@H]2C(=O)N(CCCCCO)[C@@H]3C1=O` (some centres undefined) as the compound, how does the composite z-score read?
**A.** The composite z-score was -1.13.

**Q.** For `NCCCCCCNC(=O)[C@H]1C[C@H]2C(=O)N[C@@H](Cc3ccccc3)C(=O)N2[C@H]1c1cccc(OCCO)c1`, which composite z-score is on record?
**A.** Its composite z-score is 0.753.

**Q.** With `COc1ccc([Si](C)(C)[C@@H]2[C@@H](CCn3cc(CCO)nn3)O[C@]3(C(=O)N(Cc4cccc(N5C(=O)c6cccc7cccc5c67)c4)c4ccccc43)[C@H]2C)cc1` as the compound, how does the composite z-score read?
**A.** Its composite z-score is 1.55.

**Q.** For `CC(=O)Nc1cc(Br)ccc1C(=O)NCc1ccccc1`, which composite z-score is on record?
**A.** Its composite z-score is 0.717.

**Q.** For `CCCCCN1CC=CC23O[C@@H]4C=CCOC(=O)[C@@H]4[C@H]2C(=O)N(C(C)CO)[C@@H]3C1=O` (some centres undefined), which composite z-score is on record?
**A.** The composite z-score was -0.508.

**Q.** For `CCOC(=O)C1=C[C@@H](C(C)C)N(S(=O)(=O)c2ccc(C)cc2)[C@H]1c1ccccc1F`, which composite z-score is on record?
**A.** The composite z-score was 1.58.

**Q.** Which composite z-score does the source give for `CS(=O)(=O)CCOC(=O)C1=CC(CCCO)=CC(C2CC2)N(Cc2cc3c(cc2Br)OCO3)C=C1C(=O)OCCS(C)(=O)=O` (centres undefined) here?
**A.** Its composite z-score is 1.37.

**Q.** `Cc1c(NC(=O)/C(C#N)=C/c2cccc([N+](=O)[O-])c2)c(=O)n(-c2ccccc2)n1C` was tested. Which composite z-score did it give?
**A.** The composite z-score was 0.366.

**Q.** With `C=CCN1Cc2ccccc2[C@@H]2OC(c3ccc(OCCCO)cc3)=N[C@]2(CCS(=O)(=O)c2ccccc2)C1=O` as the compound, how does the composite z-score read?
**A.** Its composite z-score is 1.55.

**Q.** `C=CCNC(=O)[C@@H]1[C@H]2C(=O)O[C@H](c3ccccc3)[C@H](c3ccccc3)N2[C@H](c2ccc(OCCO)cc2)[C@@]12C(=O)N(C(=O)OCCOC)c1ccc(C#CCC(C(=O)OC)C(=O)OC)cc12` was tested. Which composite z-score did it give?
**A.** The composite z-score was 1.54.

**Q.** Which composite z-score does the source give for `CN1C(=O)C2C=CC(C(O)C=Cc3ccc([N+](=O)[O-])cc3)N(Nc3ccccc3)C2C1=O` (centres undefined) here?
**A.** The composite z-score was 1.51.

**Q.** For `COCCOC(=O)N1C(=O)[C@@]2(c3cc(C#CC4=CCCCC4)ccc31)[C@H](c1ccc(OCCO)cc1)N1[C@H](c3ccccc3)[C@H](c3ccccc3)OC(=O)[C@H]1[C@@H]2C(=O)N1CCc2cc(OC)c(OC)cc2C1`, which composite z-score is on record?
**A.** The composite z-score was 1.55.

**Q.** For `CC(C)CN1C(=O)[C@@]2(c3ccc([N+](=O)[O-])cc3)CC(=O)N(C3CCCCC3)[C@@H]2c2ccc(CO)cc21`, which composite z-score is on record?
**A.** Its composite z-score is -1.13.

**Q.** Which composite z-score does the source give for `C#CCN1[C@H](/C=C/C2CC2)[C@H](Cc2ccccc2)OC(=O)[C@@H]1Cc1ccccc1` here?
**A.** The composite z-score was 0.663.

**Q.** Which composite z-score does the source give for `COc1ccccc1CN1C(=O)c2ccccc2[C@@]2(Cc3ccccc3N(CCCN(C)C)C2=O)[C@@H]1c1ccc(CO)cc1` here?
**A.** The composite z-score was 0.557.

**Q.** With `COC(=O)[C@@]1(CCC(=O)OC(C)(C)C)N=C(c2ccc(OCCCO)cc2)O[C@H]1c1ccccc1` as the compound, how does the composite z-score read?
**A.** Its composite z-score is 0.899.

**Q.** With `O=C(O)[C@@]1(CCS(=O)(=O)c2ccccc2)N=C(c2ccc(OCCCO)cc2)O[C@H]1c1ccccc1` as the compound, how does the composite z-score read?
**A.** Its composite z-score is 1.07.

**Q.** With `C=CCN(Cc1ccccc1)C(=O)C(c1cccs1)N(C(=O)/C=C\C(=O)O)c1ccc(CCOCCO)cc1` (centres undefined) as the compound, how does the composite z-score read?
**A.** Its composite z-score is -0.133.

**Q.** `CC(C)NC(=O)[C@@H]1c2ccccc2C(=O)N(C(C)C)[C@H]1c1ccc(CO)cc1` was tested. Which composite z-score did it give?
**A.** The composite z-score was 1.44.

**Q.** Which composite z-score does the source give for `C=CCC(OC(C)=O)[C@@H]1[C@@H](N(Cc2ccc(-c3cccc(C(F)(F)F)c3)o2)C(=O)c2cccc3ccccc23)c2cc(OCCCO)ccc2N1C(=O)Cc1ccc2ccccc2c1` (some centres undefined) here?
**A.** The composite z-score was 0.263.

**Q.** `COc1ccc([Si](C)(C)[C@@H]2[C@@H](CCn3cc([C@H](O)c4ccccc4)nn3)O[C@]3(C(=O)N(Cc4cccc(N5CCC5=O)c4)c4ccccc43)[C@H]2C)cc1` was tested. Which composite z-score did it give?
**A.** The composite z-score was -0.284.
